A selection: hits, their analogues and other compounds. The true share with any hit is near 3.5%.
mHTT-CaM PPI inh: mutant huntingtin-calmodulin interaction inhibitors – biochemical, AlphaScreen, primary screen; P42858; AlphaScreen His-mHTT/GST-CaM binding, luminescence; inhibition, % at 15 µM; hit rate 3.6% among 190,000; AID 1671202, 2021
Pf apPOL block: Pf-apPOL inhibitors, biochemical, fluorescence; Recombinant Pf-apPOL, molecular beacon fluorescence, 1.5 h; AID 1794808, 2022; Plasmodium falciparum apicoplast DNA polymerase (apPOL); inhibition, % at 10 µM; hit rate 0.25% among 210,000
A number is an active result; – = inactive; · = no result shown; + = active, no number; ! = not active in a repeat. No stated cut-off is given here; in the data, active means inhibition above about 50%; inactive means the rest.

SMILES | mHTT-CaM PPI inh | Pf apPOL block
COc1ccccc1NC(=O)N1CCC(CCOc2ccncc2)CC1 | – | –
CC1CCCCC1NS(=O)(=O)c1ccc2[nH]c(=O)c(=O)[nH]c2c1 (stereo unspecified) | – | –
CCN(CC)c1ncc2c(n1)CCC(C(=O)N1CCOCC1)C2 (stereo unspecified) | – | –
CN(C)CCNC(=O)C1CCN(Cc2cc3ccccc3n2Cc2cccc(F)c2)CC1 | 100.2 | –
CCN(CC)c1ccc(C=Nc2ccc(C)cc2)cc1 | – | –
COc1cc(/C=C(\C#N)c2[nH]nc(N)c2C#N)ccc1O | 54! | –
CCN(CC)Cc1c(O)ccc2c1OC(=Cc1ccc(C)cc1)C2=O | – | –
COCCN=C1Nc2ccccc2NC12CCCN(C(=O)Cc1ccccc1F)C2 (stereo unspecified) | 100 | –
COCC(=O)Nc1cc(OC)ccc1OC | – | –
Cc1nnc(NC(=O)Cc2cc(-c3ccc4c(c3)OCO4)on2)s1 | – | –
CNC(=O)c1cccc(N2CCNC(c3ccccc3)C2)n1 (stereo unspecified) | – | –
COc1ccc(C2SCCN2S(=O)(=O)c2ccccc2)cc1Br (stereo unspecified) | – | –
O=C(c1ccc(Br)o1)N1CCN=C1SCc1ccc([N+](=O)[O-])cc1 | – | –
O=C(NC(Nc1ccccc1)C(Cl)(Cl)Cl)c1cccc(Cl)c1 (stereo unspecified) | – | –
COCCc1noc(COC2CCCN(C(=O)c3cnccn3)C2)n1 (stereo unspecified) | – | –
CCC(=O)NCc1nc2c(n1C)CN(S(=O)(=O)c1ccc(Cl)cc1)CC2 | – | –
Cc1cccc(C)c1NC(=O)CN1CCC2(CC1)N=C(c1ccc(F)cc1)C(=O)N2 | – | –
O=C(c1ccccc1)N1CCC2(C1)NCc1ccccc1NC2=NC1CCCC1 (stereo unspecified) | – | –
Cc1ccc(C(=O)N2CCC(c3ccncc3)CC2)cc1 | – | –
COc1cc(/C=C2/NC(=O)N(Cc3ccc(Br)cc3)C2=O)cc(OC)c1O | 55 | –
CC1=C/C(=C\c2ccc(-c3ccccc3[N+](=O)[O-])o2)C(=O)O1 | 51 | –
Cc1cc(OC(=O)C=Cc2ccc3c(c2)OCO3)c([N+](=O)[O-])c(=O)[nH]1 | 77 | –
Cc1ccc(NC(=O)CN2CCC3(CC2)N=C(c2ccccc2)C(=O)N3)cc1F | 54.5 | –
Cn1nc(COCc2ccccc2)c2c1CCN(S(=O)(=O)c1ccccc1)C2 | – | –
CC1(C)C(C=C(Cl)Cl)C1C(=O)Nc1ccc(Cl)c(Cl)c1 (stereo unspecified) | – | –
SMILES | mHTT-CaM PPI inh | Pf apPOL block
Cc1cc(C)cc(OCC(=O)N2N=C(c3ccc(Cl)cc3)CC2(O)C(F)(F)F)c1 (stereo unspecified) | 90.0 | –
COc1ccc(C)cc1Nc1nc(C)nc2sc(C)cc12 | – | –
Cc1cc(C)cc(NC(=O)CSc2cn(CCNC(=O)c3ccc(F)cc3)c3ccccc23)c1 | 78 | –
COCCCNC(=O)CN1C(=O)/C(=C/c2ccc(C(F)(F)F)cc2)Sc2ccccc21 | 56 | –
C=CCn1c(CSc2ccccc2[N+](=O)[O-])n[nH]c1=S | · | 59.5
Cc1cc(C)c(S(=O)(=O)NCCn2nc(-n3ccnc3)ccc2=O)cc1C | – | –
COc1cc(/C=C2\SC(=Nc3ccccc3)NC2=O)cc(I)c1O | 68 | –
Nc1nc(O)c(C2=c3cc(F)ccc3=NC2=O)s1 | 81 | –
COc1cc(OC)c(C2N(c3ccc(Cl)cc3)C(=O)C3CCCN32)cc1OC (stereo unspecified) | 67 | –
COc1ccc(N2CC(c3nnc(NC(=O)Cc4ccc(F)cc4)o3)CC2=O)cc1 (stereo unspecified) | 73 | –
Cc1ccc(C(=O)N2N=C(c3ccc(Cl)cc3)CC2(O)C(F)(F)F)cc1 (stereo unspecified) | – | –
O=C(/C=C/c1ccco1)Nc1c2c(nn1-c1ccc(F)cc1)CSC2 | 98.0 | –
Cc1ccc(S(=O)(=O)Nc2nc(C)c(C(=O)Nc3ccc4c(c3)OCO4)s2)cc1 | – | –
O=C(CN1C(=O)/C(=C/c2ccccc2F)Sc2ccccc21)N1CCCCC1 | – | –
COc1ccc(Cl)cc1NC(=O)c1c(NCc2cccnc2)sc2c1CCC(C)C2 (stereo unspecified) | 78 | –
COc1cccc2c1OC1(CCCCC1)N1N=C(c3ccccc3)CC21 (stereo unspecified) | – | –
COc1ccc(C(=O)N2CCCC2C(=O)NCCc2csc(C)n2)cc1 (stereo unspecified) | – | –
O=C(NCC1CCN(Cc2ccccc2F)CC1)C1(n2cccc2)CCCCC1 | – | –
CCOc1ccc(N2CC(C(=O)Nc3ccc(C)cc3)CC2=O)cc1 (stereo unspecified) | – | –
CC(=O)COc1ccc2c(c1)OC(=CC1=Cc3ccccc3OC1)C2=O | – | –
COc1ccc(-c2coc3c4c(ccc3c2=O)OCN(CCCc2ccccc2)C4)cc1OC | – | –
O=C(CCC(=O)N1CC2CCCN2c2ccccc21)NCCc1ccc(Cl)cc1 (stereo unspecified) | 75 | –
CCC1CN(C(=O)NCc2ccc(F)cc2)c2ccccc2O1 (stereo unspecified) | – | –
COc1ccc(S(=O)(=O)n2c([N+](=O)[O-])cnc2C)cc1OC | – | –
O=c1[nH]c2ccccc2nc1C=C(O)c1ccco1 | – | –
SMILES | mHTT-CaM PPI inh | Pf apPOL block
O=C1C(Nc2ccc(Cl)cc2)=C(n2nnc3ccccc32)C(=O)c2ccccc21 | – | –
C=CCn1c(-c2ccccc2)csc1=Nc1c(C)n(C)n(-c2ccccc2)c1=O | – | –
COc1ccccc1N1CCN(C(=O)c2ccccc2F)CC1 | – | –
OC(COCC12CC3CC(CC(C3)C1)C2)CN1CCN(c2ccccc2)CC1 (stereo unspecified) | 57.2 | –
CC1=CC(=O)C(C(C)C)=C/C1=N\Oc1c([N+](=O)[O-])cc(Cl)cc1[N+](=O)[O-] | + | –
Cc1ccc(C(=O)N2CCN(c3ccc(C)c(F)c3)C(=O)C2C)cc1 (stereo unspecified) | – | –
O=C1CCN(Cc2ccccc2)CCN1[C@H](COc1ccccc1)Cc1ccccc1 | 86.5 | –
CCCc1cc2c(=O)c(-c3ccc(C(=O)OCC)o3)c(C(=O)OCC)oc2cc1OC(C)=O | – | –
CC(C)Cn1c(=O)c(C(=O)NC2CCCCCC2)nc2cccnc21 | – | –
CC(C)c1ccc2oc(-c3cc(N)ccc3O)nc2c1 | 62 | –
COc1ccc(C(=O)N2CCc3c(c(-c4nc(-c5ccc(F)cc5)no4)nn3C)C2)cc1 | – | –
Clc1cc2c(cc1/C=N/Nc1nc3ccccc3[nH]1)OCO2 | + | ·
COc1ccc(C2=NC3(CCN(C(C)C)CC3)NC(c3ccccc3O)C2)cc1 (stereo unspecified) | – | –
Brc1ccc2c(c1)c1c3n2CCNC3CCC1 (stereo unspecified) | 75 | –
O=C(Nc1ccc2c(c1)OCCO2)C1CC(=O)N(CCc2c[nH]c3ccc(F)cc23)C1 (stereo unspecified) | – | –
Cc1cccc(-c2cc(NC(=O)c3ccc([N+](=O)[O-])cc3)n[nH]2)c1 | – | –
COc1ccc(C2=N/C(=C\c3ccc(Br)cc3)C(=O)O2)cc1 | – | –
Cc1cccc(C(=O)N2CCCC(C(=O)Nc3ccc(F)c(Cl)c3)C2)c1 (stereo unspecified) | – | –
Cc1ccc(C)c2sc(N(C)CC(=O)N3CCn4c3nc3ccccc34)nc12 | – | –
O=C1Nc2ccc(Br)cc2/C1=C/c1ccc([N+](=O)[O-])o1 | 71 | –
O=S(=O)(C=Cc1ccccc1)NCCOc1ccc2nnc(-c3cccc(F)c3)n2n1 | – | –
CC(=O)[C@]1(O)Cc2c(O)c3c(c(O)c2[C@@H](O[C@H]2C[C@H](N)[C@H](O)[C@H](C)O2)C1)C(=O)c1ccccc1C3=O | · | 50.2
COc1ccc(N=Cc2ccc(Br)c([N+](=O)[O-])c2)cc1OC | 54.0 | –
Cc1ccc(O)c(N=Cc2ccc(Br)c([N+](=O)[O-])c2)c1 | 58.0 | –
Cc1ccc(N2CCN(CC(=O)Nc3ccccc3-c3ccccc3)C2=O)cc1 | – | –

Source: PubChem (University of Kansas High Throughput Screening Laboratory)
